# Reference: PubChem BioAssay (NCATS)
# Results filed as inconclusive are left out. Where a call stands in place of a potency, no number is given. Calls of active or inactive are those of the source. Calls come from the whole dose curve; as a rule, active = well fitted curve in the direction sought with a large enough effect; inconclusive = small, poorly fitted or top-dose-only effect, or another doubt; inactive = no such curve, though single readings can be large; an effect the other way counts as inactive or inconclusive.
# Legend:
# [1] = Quantitative High-Throughput drug screen in 47 multiple myeloma cell lines against the NCATS MIPE library collection: FR4_PLB cell viability assay (AID 1918924; note: nearly all actives have a fitted effect of over 35% in size; note: potency is the fitted concentration of half-maximal effect)
# Summary of the method: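 qHTS of the MIPE 4.0 collection: 500 myeloma cells/well, 48 h drug exposure at 37C in 5% CO2, then CellTiter-Glo for 5 min at room temperature before luminescence reading.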
# [2] = target: Glutathione peroxidase 1 (Homo sapiens) (UniProt P07203); assay: Primary qHTS Assay for Inhibitors of Recombinant Selenoprotein Glutathione Peroxidase 1 (GPX1) (AID 1845191); note: nearly all actives have a fitted effect of over 65% in size; note: potency is the fitted concentration of half-maximal effect
# Chain of Glutathione peroxidase 1 (Homo sapiens) (P07203 whole entry, looked up): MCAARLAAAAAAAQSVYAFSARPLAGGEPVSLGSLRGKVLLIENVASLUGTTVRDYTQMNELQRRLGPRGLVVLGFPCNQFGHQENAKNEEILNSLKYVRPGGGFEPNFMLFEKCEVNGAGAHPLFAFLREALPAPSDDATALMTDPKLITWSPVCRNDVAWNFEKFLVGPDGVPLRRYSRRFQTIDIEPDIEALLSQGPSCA
# Summary of the method: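 GPX1 10 nM, GR 100 nM, GSH 1 mM, NADPH 0.5 mM, CHP 0.5 mM (final). 30-min cpd preincubation, RT. Ex340/Em450 read t=0, t=15 min.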
# [3] = target: Phospholipid hydroperoxide glutathione peroxidase GPX4 (Homo sapiens) (UniProt P36969); assay: Primary qHTS Assay for Inhibitors of Recombinant Selenoprotein Glutathione Peroxidase 4 (GPX4) (AID 1845192); note: nearly all actives have a fitted effect of over 65% in size; note: potency is the fitted concentration of half-maximal effect
# Chain of Phospholipid hydroperoxide glutathione peroxidase GPX4 (Homo sapiens) (P36969 whole entry, looked up): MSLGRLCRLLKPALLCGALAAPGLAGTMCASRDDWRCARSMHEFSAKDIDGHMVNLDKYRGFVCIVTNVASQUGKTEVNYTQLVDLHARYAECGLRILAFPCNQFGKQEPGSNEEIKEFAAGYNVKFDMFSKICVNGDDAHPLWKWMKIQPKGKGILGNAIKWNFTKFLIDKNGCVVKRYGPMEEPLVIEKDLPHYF
# Summary of the method: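 qHTS, GR-coupled: GPX4 200 nM + cpd 30 min RT → GSH 1 mM, NADPH 0.5 mM, GR 100 nM → CHP 0.5 mM start; fluor 340/450 at t0 and t15 min; no-enzyme wells as control.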
# [4] = target: Luciferin 4-monooxygenase (Photinus pyralis) (UniProt P08659); assay: Primary firefly luciferase (FLuc) qHTS assay for identification of artifact compounds. (AID 1845220); note: series mostly up to about 54 µM; nearly all actives have a fitted effect of over 60% in size
# Summary of the method: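 In this counter-screen for luciferase artifacts, test compounds met substrate (10 uM each luciferin and ATP) before 10 nM enzyme started the reaction. Light output was measured 5 min later.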
# [5] = Primary fluorescence-based thiol-reactive (MSTI) qHTS assay for identification of artifact compounds. (AID 1845221);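 note: series mostly up to about 54 µM; thiol-reactive compounds lower the probe fluorescence signal; nearly all actives have a fitted effect of over 65% in size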
# Summary of the method: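 Reactivity toward the thiol probe MSTI (4 uM) is scored by fluorescence at Ex/Em 525/598 nm after 1 h at room temperature. Acetyl-MSTI and MSTI define the activity scale.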
# [6] = tested on: Nanoluciferase (engineered Oplophorus gracilirostris luciferase); assay: Primary Nanoluciferase (NLuc) qHTS assay for identification of artifact compounds. (AID 1845222);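 note: NLuc secreted into diluted conditioned medium of S16 cells; series mostly up to about 54 µM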
# Summary of the method: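 Using secreted nanoluciferase in S16 culture medium (0.22 um filtered, 1:55 dilution), compounds were preincubated 15 min at RT. Signal was generated with Nano-Glo reagent (1:100) over 5 min.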
# [7] = Primary redox qHTS assay for identification of artifact compounds. (AID 1845223)
# Summary of the method: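 Redox-cycling detection via DTT (250 uM final) oxidation coupled to Amplex Red (25 uM)/HRP (250 mU/mL) in HBSS. 15 min preincubation plus 30 min after DTT, room temperature. Ex/Em 525/598 nm; 4-parameter Hill fit against DMSO and 10 uM DA3003.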
structure (smiles),measurement,setting,value
COc1ccc(-c2ccc3c(N4CCOCC4)nc(N4C[C@@H](C)O[C@@H](C)C4)nc3n2)cc1CO,Potency,[1],469 nM (active)
CCOc1cc(C=C2C(=O)N(c3ccccc3)N=C2C)cc(Cl)c1OCC(=O)OC,Potency,[1],inactive
Cc1c(CN2CCN(C(=O)C(C)C)CC2)sc2c(N3CCOCC3)nc(-c3cnc(N)nc3)nc12,Potency,[1],83.3 nM (active)
Nc1cccc(S(=O)(=O)N2CCCN(S(=O)(=O)c3ccc4c(c3)OCCO4)CC2)c1,Potency,[2],inactive
same,Potency,[3],inactive
same,Potency,[1],inactive
O=C1CCc2cc(OCCCCc3nnnn3C3CCCCC3)ccc2N1,Potency,[2],inactive
same,Potency,[3],inactive
same,Potency,[1],inactive
CCOc1ccc(Cc2cc([C@@H]3O[C@H](CO)[C@@H](O)[C@H](O)[C@@H]3O)ccc2Cl)cc1,Potency,[1],inactive
N#CC[C@H](C1CCCC1)n1cc(-c2ncnc3[nH]ccc23)cn1,Potency,[2],25500 nM (active)
same,Potency,[4],inactive
same,Potency,[5],inactive
same,outcome,[6],inactive
same,outcome,[7],inactive
O=C(C1CC1)N1CC[C@@H](Cn2c(-c3ccc(-c4ccc5occc5c4)cc3)nc3cnccc32)C1,Potency,[3],22700 nM (active)
COc1ccc(-c2ccc3c(N4CCOC[C@H]4C)nc(N4CCOC[C@H]4C)nc3n2)cc1CO,Potency,[1],23.5 nM (active)
